The target in assay [1] is human Peroxisome Proliferator-activated Receptor alpha (PPARa), PPARA (gene 5465) (UniProt Q07869). The assay can be described thus: ATG_PPARa_TRANS: Attagene TRANS-FACTORIAL HepG2 Assay for human Peroxisome Proliferator-activated Receptor alpha (PPARa) (AID 2283001; active means hit-call score of the fitted dose curve at least 0.9, where 1 is the maximum;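 on AC50: potency for gain of reporter signal over DMSO so agonist or activator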). In outline: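 Transient HepG2 transfection, GAL4-UAS reporters, NR-Gal4 chimeras; 24 h compound exposure. Readout: reporter transcripts by RT-PCR, 6-FAM primer extension, HpaI digest, capillary electrophoresis. Positive direction vs DMSO baseline.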
human Peroxisome Proliferator-activated Receptor alpha (PPARa), PPARA (gene 5465), sequence (Q07869 whole entry, looked up, the tested form may be a part): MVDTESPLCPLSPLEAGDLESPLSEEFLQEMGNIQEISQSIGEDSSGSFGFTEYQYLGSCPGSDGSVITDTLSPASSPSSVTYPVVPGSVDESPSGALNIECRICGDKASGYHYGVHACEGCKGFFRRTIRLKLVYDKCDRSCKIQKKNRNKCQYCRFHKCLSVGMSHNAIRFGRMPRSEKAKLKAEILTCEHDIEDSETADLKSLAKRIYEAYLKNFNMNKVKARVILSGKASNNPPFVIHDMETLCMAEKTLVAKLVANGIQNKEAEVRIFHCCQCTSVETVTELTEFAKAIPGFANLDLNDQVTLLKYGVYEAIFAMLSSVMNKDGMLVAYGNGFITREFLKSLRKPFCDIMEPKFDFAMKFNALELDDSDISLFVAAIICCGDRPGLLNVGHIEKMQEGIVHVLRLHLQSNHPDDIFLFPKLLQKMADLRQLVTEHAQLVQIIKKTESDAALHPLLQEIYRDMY

In assay [2] the target is human Peroxisome Proliferator-activated Receptor delta (PPARd), PPARD (gene 5467) (UniProt Q03181). Description: ATG_PPARd_TRANS: Attagene TRANS-FACTORIAL HepG2 Assay for human Peroxisome Proliferator-activated Receptor delta (PPARd) (AID 2283002; active means hit-call score of the fitted dose curve at least 0.9, where 1 is the maximum). Summed up:
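Fluorescence from capillary electrophoresis of labelled RT-PCR reporter fragments gives the signal; DMSO sets baseline. Cells: HepG2 transiently carrying GAL4-UAS reporter units plus chimeric nuclear receptor-Gal4 proteins, exposed to chemicals for 24 h.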

Read-out in assay [3]: Intercellular Adhesion Molecule 1 (ICAM1), ICAM1 (gene 3383)
The assay can be described thus: BSK_3C_ICAM1: BioMAP Diversity Plus: 3C Assay for Intercellular Adhesion Molecule 1 (ICAM1) Biomarker Activity (AID 2283003). The following applies: primary human endothelial cells (HUVEC); actives raise or lower the signal. In outline:
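Using DMSO as baseline, bidirectional curve fitting was applied to ICAM-1 ELISA signals from HUVEC in the 3C system, measured 24 h after compound addition.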

Assay [4] addresses human Retinoic Acid Receptor beta (RARb), RARB (gene 5915) (UniProt P10826). The assay can be described thus: ATG_RARb_TRANS: Attagene TRANS-FACTORIAL HepG2 Assay for human Retinoic Acid Receptor beta (AID 2283004; active means hit-call score of the fitted dose curve at least 0.9, where 1 is the maximum). In outline: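 Transient transfection of HepG2 with multiple reporter units → chemical dosing, 24 h → total RNA isolation → RT with oligo(dT) → reporter-specific PCR, 6-FAM primer extension, HpaI digest → capillary electrophoresis. Positive direction vs DMSO control.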

The nature of assay [5]: BSK_3C_Proliferation: Cell Proliferation Assessment in the BioMAP Diversity Plus: 3C Assay (AID 2283006).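 On AC50: potency may reflect either rise or fall in cell number versus DMSO.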 The following applies: primary human endothelial cells (HUVEC). In outline: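 Measured here: sulforhodamine B (0.1%) staining of TCA-fixed sub-confluent umbilical vein endothelial cultures 48 h post-dosing, absorbance 560 nm. DMSO served as negative control and baseline; both signal gain and loss were modelled.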

For assay [6], the target named is Peroxisome proliferator-activated receptor gamma (Homo sapiens) (UniProt P37231). Description: ATG_PPARg_TRANS: Attagene TRANS-FACTORIAL HepG2 Assay for human Peroxisome Proliferator-activated Receptor-gamma (PPARg) (AID 2283007; active means hit-call score of the fitted dose curve at least 0.9, where 1 is the maximum). Summed up: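 After 24 h of chemical exposure, transfected HepG2 cells carrying PPARγ-Gal4 chimera reporter constructs are lysed for RNA. Reporter transcripts are measured by RT-PCR and capillary electrophoresis with fluorescent labelling, and gain of signal is fitted versus DMSO.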
Peroxisome proliferator-activated receptor gamma (Homo sapiens), sequence (P37231 whole entry, looked up, the tested form may be a part): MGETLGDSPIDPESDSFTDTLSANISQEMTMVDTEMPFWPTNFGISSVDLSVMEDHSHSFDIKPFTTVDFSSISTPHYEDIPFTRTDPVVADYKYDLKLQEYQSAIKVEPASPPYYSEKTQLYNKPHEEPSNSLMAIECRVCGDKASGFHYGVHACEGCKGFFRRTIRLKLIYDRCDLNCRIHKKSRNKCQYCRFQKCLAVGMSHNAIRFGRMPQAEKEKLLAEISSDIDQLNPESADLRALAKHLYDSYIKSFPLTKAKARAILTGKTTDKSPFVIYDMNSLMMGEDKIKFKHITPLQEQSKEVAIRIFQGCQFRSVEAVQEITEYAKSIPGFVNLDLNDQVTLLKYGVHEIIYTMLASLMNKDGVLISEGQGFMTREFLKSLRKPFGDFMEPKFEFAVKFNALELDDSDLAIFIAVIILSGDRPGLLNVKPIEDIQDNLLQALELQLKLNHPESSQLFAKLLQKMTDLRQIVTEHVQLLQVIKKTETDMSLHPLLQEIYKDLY

Assay [7] has as its target Nuclear receptor subfamily 1 group I member 2 (Homo sapiens) (UniProt O75469). Description: ATG_PXR_TRANS: Attagene TRANS-FACTORIAL HepG2 Assay for human Pregnane X Receptor (PXR) (AID 2283008; active means hit-call score of the fitted dose curve at least 0.9, where 1 is the maximum). In outline:
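Transactivation by exogenous PXR–GAL4 fusion measured as reporter transcript induction after 24 h compound treatment of transfected human HepG2 cells. Read-out via RT-PCR and capillary electrophoresis of labelled fragments, fitted upward relative to DMSO.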

For assay [8], the target named is human RAR-related Orphan Receptor beta (RORb), RORB (gene 6096) (UniProt Q92753). The assay can be described thus: ATG_RORb_TRANS: Attagene TRANS-FACTORIAL HepG2 Assay for human RAR-related Orphan Receptor beta (RORb) (AID 2283010; active means hit-call score of the fitted dose curve at least 0.9, where 1 is the maximum). In outline:
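Multiplexed transcription-factor reporter assay: HepG2 cells transiently carrying NR-Gal4/GAL4-UAS constructs, 24 h treatment, mRNA quantified by RT-PCR plus capillary electrophoresis fluorescence; activity scored as induction over DMSO.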

Assay [9] concerns the target Retinoic acid receptor RXR-alpha (Homo sapiens) (UniProt P19793). Description: ATG_RXRa_TRANS: Attagene TRANS-FACTORIAL HepG2 Assay for human Retinoid X Receptor alpha (RXRa) (AID 2283012; active means hit-call score of the fitted dose curve at least 0.9, where 1 is the maximum). Summed up: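 Chimeric NR-GAL4 trans-activation in HepG2, 24 h treatment; reporter transcripts quantified by fluorescence on capillary electrophoresis, analysed for upward change from DMSO.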

Assay [10] deals with human Retinoid X Receptor beta (RXRb), RXRB (gene 6257) (UniProt P28702). Description: ATG_RXRb_TRANS: Attagene TRANS-FACTORIAL HepG2 Assay for human Retinoid X Receptor beta (RXRb) (AID 2283013; active means hit-call score of the fitted dose curve at least 0.9, where 1 is the maximum). Summed up:
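After a 24 h incubation with test chemical, transfected HepG2 cells carrying NR-Gal4 fusions and GAL4-UAS reporter transcription units yield RNA whose reporter cDNA is FAM-labelled, HpaI-cut and sized by capillary electrophoresis; increases over DMSO are scored.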

Assay [11] concerns the target human Thyroid Receptor alpha (THRa1), THRA (gene 7067) (UniProt P10827). The assay can be described thus: ATG_THRa1_TRANS: Attagene TRANS-FACTORIAL HepG2 Assay for human Thyroid Receptor alpha (THRa1) (AID 2283014; active means hit-call score of the fitted dose curve at least 0.9, where 1 is the maximum). In outline: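 Reporter transcript induction, read by capillary electrophoresis of 6-FAM-labelled RT-PCR products, reflects activity of a transfected THRa1-Gal4 fusion in HepG2 liver cells. Cells were dosed for 24 h; activity was fitted in the positive direction against DMSO.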

Read-out in assay [12]: E-selectin (Homo sapiens) (UniProt P16581)
The assay can be described thus: BSK_3C_Eselectin: BioMAP Diversity Plus: 3C Assay for Eselectin Biomarker Activity (AID 2283015).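 On outcome: cell surface E-selectin protein quantified by ELISA 24 h after dosing.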 The following applies: primary human endothelial cells (HUVEC); actives raise or lower the signal. In outline: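 ELISA read-out of E-selectin on endothelial monolayers after 24 h chemical treatment. Human umbilical vein primary cells served as the system, with DMSO defining baseline activity for bidirectional fitting.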

Read-out in assay [13]: Interleukin-1 alpha (IL1a), IL1A (gene 3552)
The assay can be described thus: BSK_BE3C_IL1a: BioMAP Diversity Plus: BE3C Assay for Interleukin-1 alpha (IL1a) Biomarker Activity (AID 2283016). The following applies: primary human bronchial epithelial cells; actives raise or lower the signal. In outline: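 Measured in human lung primary bronchial epithelial cells: IL-1a by ELISA at 24 h after dosing, with bidirectional fitting against DMSO.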

Read-out in assay [14]: Monocyte Chemoattractant Protein-1 (MCP1), CCL2 (gene 6347)
Description: BSK_3C_MCP1: BioMAP Diversity Plus: 3C Assay for Monocyte Chemoattractant Protein-1 (MCP1) Biomarker Activity (AID 2283017). The following applies: primary human endothelial cells (HUVEC); actives raise or lower the signal. In outline: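 ELISA read-out of MCP-1 from human umbilical vein endothelial cell cultures harvested 24 h post-dosing. Gain or loss of signal was fitted relative to DMSO.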

Read-out in assay [15]: Monocyte Chemoattractant Protein-1 (MCP1), CCL2 (gene 6347)
Description: BSK_4H_MCP1: BioMAP Diversity Plus: 4H Assay for Monocyte Chemoattractant Protein-1 (MCP1) Biomarker Activity (AID 2283018). The following applies: primary human endothelial cells (HUVEC); actives raise or lower the signal. In outline:
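Primary human umbilical vein endothelium is exposed to chemical for 24 h before MCP-1 is assayed by ELISA. Concentration-response fitted bidirectionally relative to DMSO.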

Read-out in assay [16]: Human Leukocyte Antigen - DR isotype (HLADR), HLA-DRA (gene 3122)
Description: BSK_3C_HLADR: BioMAP Diversity Plus: 3C Assay for Human Leukocyte Antigen - DR isotype (HLADR) Biomarker Activity (AID 2283019).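 On outcome: ELISA of cell-surface HLA-DR on HUVEC 24 h after dosing.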 The following applies: primary human endothelial cells (HUVEC); actives raise or lower the signal. Summed up:
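ELISA readout of surface HLA-DR on human umbilical vein endothelium, taken 24 h after chemical treatment. Gain- and loss-of-signal were both fitted relative to DMSO.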

Read-out in assay [17]: Monokine induced gamma interferon (MIG), CXCL9 (gene 4283)
Description: BSK_3C_MIG: BioMAP Diversity Plus: 3C Assay for Monokine induced gamma interferon (MIG) Biomarker Activity (AID 2283021).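 On AC50: MIG protein level measured by immunoassay in the treated endothelial cultures.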 The following applies: primary human endothelial cells (HUVEC); actives raise or lower the signal. Summed up:
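ELISA-measured MIG in dosed HUVEC 3C cultures at 24 h, analysed by bidirectional fitting with DMSO defining baseline activity.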

Assay [18] has as its target human Vitamin D Receptor (VDR), VDR (gene 7421) (UniProt P11473). The assay can be described thus: ATG_VDR_TRANS: Attagene TRANS-FACTORIAL HepG2 Assay for human Vitamin D Receptor (VDR) (AID 2283022; active means hit-call score of the fitted dose curve at least 0.9, where 1 is the maximum). Summed up:
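Steps: transfect HepG2 with GAL4-UAS-driven reporter constructs; dose compounds 24 h; isolate RNA, reverse-transcribe, PCR-amplify with 6-FAM-labelled primer extension and HpaI digestion; quantify fragments by capillary electrophoresis relative to DMSO.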

Assay [19] addresses Retinoic acid receptor alpha (Homo sapiens) (UniProt P10276). Description: ATG_RARa_TRANS: Attagene TRANS-FACTORIAL HepG2 Assay for human Retinoic Acid Receptor alpha (RARa) (AID 2283005; active means hit-call score of the fitted dose curve at least 0.9, where 1 is the maximum). In outline:
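HepG2 transiently transfected with multiplex GAL4-UAS reporter units including a human RARa–GAL4 chimera; 24 h compound exposure. Reporter mRNA quantified by RT-PCR, 6-FAM labeling and capillary electrophoresis; gain of signal versus DMSO.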

Records with an inconclusive call do not appear. The source made the active and inactive calls. How the source made its calls, unless noted: active means hit-call score of the fitted dose curve at least 0.9, where 1 is the maximum; inactive means score below 0.9.

The term AC50 denotes the concentration giving half of the maximal activity seen.

E-selectin (Homo sapiens), sequence (P16581 whole entry, looked up): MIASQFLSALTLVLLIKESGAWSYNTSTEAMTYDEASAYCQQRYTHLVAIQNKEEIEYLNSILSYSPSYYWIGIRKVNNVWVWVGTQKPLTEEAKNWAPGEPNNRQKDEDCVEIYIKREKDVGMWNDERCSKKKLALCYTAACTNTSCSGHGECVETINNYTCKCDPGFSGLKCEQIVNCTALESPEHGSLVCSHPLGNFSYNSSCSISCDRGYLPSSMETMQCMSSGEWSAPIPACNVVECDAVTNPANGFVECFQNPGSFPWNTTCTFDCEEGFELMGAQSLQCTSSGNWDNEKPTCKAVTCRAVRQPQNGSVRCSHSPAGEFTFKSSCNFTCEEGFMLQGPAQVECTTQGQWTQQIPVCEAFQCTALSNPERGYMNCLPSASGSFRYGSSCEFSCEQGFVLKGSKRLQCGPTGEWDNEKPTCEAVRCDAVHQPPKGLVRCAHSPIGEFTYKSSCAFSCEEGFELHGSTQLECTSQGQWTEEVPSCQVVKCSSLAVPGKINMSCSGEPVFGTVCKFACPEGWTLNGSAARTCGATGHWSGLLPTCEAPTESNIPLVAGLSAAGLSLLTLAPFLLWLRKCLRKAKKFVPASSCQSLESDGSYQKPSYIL
Nuclear receptor subfamily 1 group I member 2 (Homo sapiens), sequence (O75469 whole entry, looked up, the tested form may be a part): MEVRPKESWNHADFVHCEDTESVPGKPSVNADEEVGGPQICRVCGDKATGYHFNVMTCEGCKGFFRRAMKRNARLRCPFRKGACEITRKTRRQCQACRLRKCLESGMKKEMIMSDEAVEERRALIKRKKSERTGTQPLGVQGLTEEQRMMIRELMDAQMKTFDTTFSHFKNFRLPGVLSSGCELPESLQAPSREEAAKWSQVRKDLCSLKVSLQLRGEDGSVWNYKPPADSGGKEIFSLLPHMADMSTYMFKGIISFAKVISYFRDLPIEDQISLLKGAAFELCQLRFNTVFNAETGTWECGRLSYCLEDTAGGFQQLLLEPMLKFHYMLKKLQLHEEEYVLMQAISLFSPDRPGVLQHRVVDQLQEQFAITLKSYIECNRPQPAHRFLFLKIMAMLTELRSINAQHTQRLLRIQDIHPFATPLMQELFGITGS
human Retinoid X Receptor beta (RXRb), RXRB (gene 6257), sequence (P28702 whole entry, looked up, the tested form may be a part): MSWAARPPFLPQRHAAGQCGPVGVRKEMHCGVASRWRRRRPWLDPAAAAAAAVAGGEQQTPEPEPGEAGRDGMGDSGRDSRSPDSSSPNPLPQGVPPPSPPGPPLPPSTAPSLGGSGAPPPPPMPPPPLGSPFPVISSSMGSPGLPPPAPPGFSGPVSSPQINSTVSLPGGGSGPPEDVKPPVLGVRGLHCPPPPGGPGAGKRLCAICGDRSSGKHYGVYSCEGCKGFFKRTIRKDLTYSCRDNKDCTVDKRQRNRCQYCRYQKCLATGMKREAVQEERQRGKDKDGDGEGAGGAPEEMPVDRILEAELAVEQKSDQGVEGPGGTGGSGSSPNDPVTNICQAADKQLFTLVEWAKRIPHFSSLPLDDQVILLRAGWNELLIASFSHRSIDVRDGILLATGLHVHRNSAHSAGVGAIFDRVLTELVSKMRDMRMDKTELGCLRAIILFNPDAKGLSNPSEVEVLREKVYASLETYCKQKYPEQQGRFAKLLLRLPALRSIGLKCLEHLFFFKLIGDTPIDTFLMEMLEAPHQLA
Retinoic acid receptor RXR-alpha (Homo sapiens), sequence (P19793 whole entry, looked up, the tested form may be a part): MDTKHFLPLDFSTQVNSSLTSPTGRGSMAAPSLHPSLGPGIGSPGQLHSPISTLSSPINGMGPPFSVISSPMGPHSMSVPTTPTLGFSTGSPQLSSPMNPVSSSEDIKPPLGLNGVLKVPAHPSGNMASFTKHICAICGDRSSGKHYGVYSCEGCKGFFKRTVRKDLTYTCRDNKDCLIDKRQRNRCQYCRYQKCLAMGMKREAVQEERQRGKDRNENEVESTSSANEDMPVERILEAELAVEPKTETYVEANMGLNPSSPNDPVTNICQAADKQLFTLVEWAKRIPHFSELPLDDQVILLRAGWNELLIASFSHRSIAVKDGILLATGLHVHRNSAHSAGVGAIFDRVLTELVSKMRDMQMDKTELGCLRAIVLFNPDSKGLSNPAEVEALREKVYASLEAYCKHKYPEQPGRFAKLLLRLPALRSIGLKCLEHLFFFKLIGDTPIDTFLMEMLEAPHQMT
human Vitamin D Receptor (VDR), VDR (gene 7421), sequence (P11473 whole entry, looked up, the tested form may be a part): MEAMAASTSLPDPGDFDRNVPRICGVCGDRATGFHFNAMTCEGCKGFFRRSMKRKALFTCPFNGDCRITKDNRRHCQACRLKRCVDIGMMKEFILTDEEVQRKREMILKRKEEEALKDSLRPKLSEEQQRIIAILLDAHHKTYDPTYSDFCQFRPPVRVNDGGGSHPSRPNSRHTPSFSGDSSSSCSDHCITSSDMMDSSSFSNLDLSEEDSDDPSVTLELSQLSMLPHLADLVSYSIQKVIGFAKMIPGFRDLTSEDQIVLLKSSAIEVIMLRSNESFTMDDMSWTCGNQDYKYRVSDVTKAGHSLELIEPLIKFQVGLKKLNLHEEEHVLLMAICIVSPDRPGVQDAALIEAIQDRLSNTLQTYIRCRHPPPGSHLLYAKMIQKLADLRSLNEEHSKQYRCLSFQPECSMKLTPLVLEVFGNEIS
human Peroxisome Proliferator-activated Receptor delta (PPARd), PPARD (gene 5467), sequence (Q03181 whole entry, looked up, the tested form may be a part): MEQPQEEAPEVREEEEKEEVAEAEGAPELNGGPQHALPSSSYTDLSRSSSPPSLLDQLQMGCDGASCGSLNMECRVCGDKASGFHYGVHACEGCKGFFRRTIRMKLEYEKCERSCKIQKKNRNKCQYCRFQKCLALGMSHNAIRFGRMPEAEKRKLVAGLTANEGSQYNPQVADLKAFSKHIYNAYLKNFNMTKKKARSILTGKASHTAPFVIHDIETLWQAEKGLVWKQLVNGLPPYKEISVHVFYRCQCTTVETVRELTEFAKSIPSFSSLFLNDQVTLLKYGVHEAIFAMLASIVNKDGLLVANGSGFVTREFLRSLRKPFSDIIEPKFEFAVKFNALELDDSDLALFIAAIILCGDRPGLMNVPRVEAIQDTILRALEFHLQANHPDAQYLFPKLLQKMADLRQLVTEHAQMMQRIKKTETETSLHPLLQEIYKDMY
human Thyroid Receptor alpha (THRa1), THRA (gene 7067), sequence (P10827 whole entry, looked up, the tested form may be a part): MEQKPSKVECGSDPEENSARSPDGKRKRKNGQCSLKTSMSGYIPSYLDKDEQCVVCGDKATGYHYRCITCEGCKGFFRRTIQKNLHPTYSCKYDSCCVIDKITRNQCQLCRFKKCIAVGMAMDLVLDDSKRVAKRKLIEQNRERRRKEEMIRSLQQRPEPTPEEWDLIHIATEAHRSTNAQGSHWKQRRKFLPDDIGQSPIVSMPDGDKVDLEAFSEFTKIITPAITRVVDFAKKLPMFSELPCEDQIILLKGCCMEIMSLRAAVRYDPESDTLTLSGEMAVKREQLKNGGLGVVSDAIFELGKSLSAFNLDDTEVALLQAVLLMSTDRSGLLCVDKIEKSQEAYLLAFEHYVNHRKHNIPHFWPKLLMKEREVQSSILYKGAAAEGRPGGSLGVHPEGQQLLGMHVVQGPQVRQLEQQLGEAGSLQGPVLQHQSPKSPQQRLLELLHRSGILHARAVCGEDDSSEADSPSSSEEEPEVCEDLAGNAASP
human RAR-related Orphan Receptor beta (RORb), RORB (gene 6096), sequence (Q92753 whole entry, looked up, the tested form may be a part): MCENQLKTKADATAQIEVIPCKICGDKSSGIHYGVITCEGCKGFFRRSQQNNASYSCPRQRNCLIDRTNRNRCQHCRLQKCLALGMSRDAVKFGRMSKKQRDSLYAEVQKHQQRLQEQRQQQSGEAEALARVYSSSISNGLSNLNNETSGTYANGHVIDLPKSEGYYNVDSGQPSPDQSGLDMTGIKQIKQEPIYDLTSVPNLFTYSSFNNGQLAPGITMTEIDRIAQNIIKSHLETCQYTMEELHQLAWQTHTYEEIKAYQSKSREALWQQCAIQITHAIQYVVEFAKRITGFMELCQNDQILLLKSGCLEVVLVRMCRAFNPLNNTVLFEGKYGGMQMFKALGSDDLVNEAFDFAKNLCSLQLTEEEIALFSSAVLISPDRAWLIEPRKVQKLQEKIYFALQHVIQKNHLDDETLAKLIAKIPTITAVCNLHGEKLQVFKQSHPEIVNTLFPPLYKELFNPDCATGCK

Turning to `CCCCCCCCOC(=O)c1cc(O)c(O)c(O)c1`, the AC50 in [1] is 33.4 µM (active); in assay [2], 39.7 µM (active); in assay [3], 35.5 µM (active); in [5], 17 µM (active); in [6], 39.8 µM (active); in [7] it was 6.39 µM (active). Also, the AC50 was 38.8 µM (active) in assay [12]; 33.4 µM (active) in [13]; 31.8 µM (active) in assay [14]; 8.64 µM (active) in [15]; 15.3 µM (active) in [16]; 39.3 µM (active) in assay [17]. In addition, the AC50 in assay [18] is 55 µM (active). For the same compound, the compound was called inactive in [4], in assay [8], in assay [9], in assay [10] and in [11].
With `Cc1ncc(CO)c(CO)c1O`, the outcome in assay [1], in assay [2], in assay [3], in [5], in [6] and in assay [7] was inactive. The call in assay [9], in [10], in [12], in assay [13], in assay [14] and in assay [15] was inactive. The outcome in [16], in assay [17] and in [18] was inactive.
On to `CC(C)(C)c1csc(-c2cc3cc(OCc4ccccc4CC(=O)O)ccc3o2)n1`, for which the call in [1], in assay [3], in assay [7], in assay [9], in assay [12] and in assay [18] was inactive. Moreover, the AC50 was 18.1 µM (active) in assay [5]; 1.51 µM (active) in [6]; 10 µM (active) in assay [13]; 21.6 µM (active) in [14]; 22.6 µM (active) in [15]; 17.3 µM (active) in assay [16]. The AC50 in assay [17] was 32 µM (active).
On to `CCO[Si](CCCNC(N)=O)(OCC)OCC`, for which the result in [3], in [19], in assay [5], in assay [9], in assay [10] and in assay [12] was inactive. Further, the result in assay [13], in assay [14], in assay [15], in [16] and in assay [18] was inactive.
